Source: PubChem BioAssay (National Center for Advancing Translational Sciences (NCATS))
ALOX12 inh – ALOX12 (human) lipoxygenase inhibition | P18054 | purified 12hLO, xylenol orange hydroperoxide absorbance | Potency, µM (top dose mostly 108 µM), most hits filed as inhibitors | hit rate 1.1% among 580,000 | AID 1671190
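Purified human 12hLO at 150 nM in 25 mM Hepes, 0.01% Triton X-100, pH 7.0, preincubated 15 min at room temperature with compound. Reaction started with 40 uM arachidonic acid, 30 min at room temperature. Hydroperoxide measured by Fe-xylenol orange, 573/405 nm absorbance ratio.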
G9a inh – inhibitors of human histone lysine methyltransferase G9a; G9a H3K9 monomethylation, AlphaScreen, 2 h; Potency, µM (doses to about 102 µM), hits mostly inhibitors; hit rate 8.8% among 350,000; AID 504332; note: nearly all actives have a fitted effect of over 75% in size
Target sequence (Q96KQ7 913-1193 limits assumed): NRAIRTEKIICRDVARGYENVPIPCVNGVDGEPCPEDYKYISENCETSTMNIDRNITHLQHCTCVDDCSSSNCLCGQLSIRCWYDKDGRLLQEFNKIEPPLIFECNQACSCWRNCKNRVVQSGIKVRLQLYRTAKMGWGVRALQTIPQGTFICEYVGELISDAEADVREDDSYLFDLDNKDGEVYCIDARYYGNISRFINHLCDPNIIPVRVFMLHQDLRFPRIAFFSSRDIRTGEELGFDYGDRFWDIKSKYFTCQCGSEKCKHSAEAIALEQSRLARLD
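Enzyme 20 nM + cpd, 15 min RT; add b-H3K9 pep 500 nM / SAM 20 uM; 2 h RT; anti-H3K9me1 Ab 0.5 ug/mL + SA donor / anti-rabbit acceptor beads 20 ug/mL each, 10 min; AlphaScreen read.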
BAZ2B inh – blocks human BAZ2B; Potency, µM (top dose mostly 114 µM), most hits filed as inhibitors; hit rate 4.4% among 360,000; Q9UIF8; AID 504333; AlphaScreen BAZ2B-H3K14Ac peptide displacement; note: nearly all actives have a fitted effect of over 60% in size
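Multi-concentration screen (max 110 uM) measuring displacement of acetylated histone H3 peptide from BAZ2B by AlphaScreen, using 50 nM protein, 50 nM peptide and 10 ug/mL streptavidin donor plus Ni-chelate acceptor beads.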
HP1b binding inh – HP1-beta chromodomain-methylated histone interaction inhibition; AlphaScreen HP1-beta / biotin-H3K9me3 peptide binding; hit rate 0.56% among 390,000; Potency, µM (titrated, usually from 114 µM), actives largely listed as inhibitors; note: nearly all actives have a fitted effect of over 70% in size
Target sequence (P83916 whole entry, looked up): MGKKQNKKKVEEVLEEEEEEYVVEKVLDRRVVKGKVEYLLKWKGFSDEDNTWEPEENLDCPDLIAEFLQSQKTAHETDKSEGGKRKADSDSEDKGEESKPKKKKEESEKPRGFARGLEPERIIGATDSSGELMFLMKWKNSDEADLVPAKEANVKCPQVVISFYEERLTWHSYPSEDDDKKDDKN
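Compound inhibition of the preformed complex between 50 nM HP1-beta and 50 nM biotinylated H3K9me3 peptide was read by AlphaScreen. Buffer was PBS pH 7.4 with 0.01% Tween-20. Incubations ran 30 min at room temperature, with 10 ug/mL donor/acceptor beads.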
JMJD2A Tudor inh – JMJD2A Tudor domain (human) inhibition | hit rate 4.4% among 390,000 | Potency, µM (highest dose often 114 µM), hits mostly inhibitors | O75164 | AlphaScreen JMJD2A-Tudor / H3K4me3 peptide binding | AID 504339; note: nearly all actives have a fitted effect of over 50% in size
PLK1 PBD block – inhibitors of human PLK1 polo-box domain binding; hit rate 2.8% among 360,000; P53350; Plk1 PBD binding of FITC phosphopeptide, fluorescence polarization; Potency, µM, most hits filed as inhibitors; AID 720504; note: series mostly up to about 57 µM; nearly all actives have a fitted effect of over 65% in size
Each line names hits and unclear results; the compound was inactive in the other large screens. This is a sample that favours compounds with a hit; in the whole collection about 9% have one here. Calls come from the whole dose curve; as a rule, active = well fitted curve in the direction sought with a large enough effect; inconclusive = small, poorly fitted or top-dose-only effect, or another doubt; inactive = no such curve, though single readings can be large; an effect the other way counts as inactive or inconclusive.

CCOc1ccccc1N1CCN(C(=O)CNC(=O)c2ccc(OC)c(OC)c2)CC1	none
Cc1cc(C)cc(-n2nnn(C3C/C(=N/NC(N)=S)C4OCC3O4)c2=S)c1 (configuration not stated)	ALOX12 inh inconclusive, G9a inh 50µM, JMJD2A Tudor inh inconclusive
CC(=O)C1=C(O)C(=O)N(CC(=O)O)C1c1ccccc1Cl (configuration not stated)	G9a inh 50µM, BAZ2B inh 71µM, JMJD2A Tudor inh inconclusive (no result: ALOX12 inh)
N#Cc1c(C(F)(F)F)cc(-c2ccc(F)cc2)nc1SCC(=O)O	none
Cc1[nH]c(=O)[nH]c(=O)c1/C=N/NC(=O)[C@H](CC(C)C)NC(=O)OC(C)(C)C	G9a inh inconclusive
O=C1[C@H]2C(c3ccccc3)=NN(c3ccccc3)[C@H]2C(=O)N1c1ccccc1	ALOX12 inh inconclusive
O=C(/C=C\c1ccc(-c2ccccc2)o1)c1ccccc1	ALOX12 inh inconclusive, G9a inh 10µM, BAZ2B inh 32µM, HP1b binding inh inconclusive
COc1ccc(OCC(=O)NC2CCCCCCC2)cc1	none
COCCN=c1scc(-c2cccs2)n1/N=C(\C)c1ccco1	G9a inh 32µM, BAZ2B inh 10µM, HP1b binding inh inconclusive, JMJD2A Tudor inh 50µM
CCN(CC)CCN(C(=O)c1ccc(C(=O)c2ccccc2)cc1)c1nc2ccc(OC)cc2s1	G9a inh 45µM, BAZ2B inh inconclusive, JMJD2A Tudor inh inconclusive
Cc1ccccc1CNC(=O)Nc1cccs1	ALOX12 inh inconclusive, G9a inh 7.1µM, HP1b binding inh inconclusive
COCCCN1C(=O)c2[nH]nc(-c3ccccc3O)c2C1c1ccc(OC)cc1 (configuration not stated)	ALOX12 inh inconclusive (no result: PLK1 PBD block)
CC(=O)Nc1ccc(C(=O)N/N=C/c2cc(Br)cc(Br)c2O)cc1	HP1b binding inh inconclusive, JMJD2A Tudor inh 56µM, PLK1 PBD block inconclusive
c1ccc(OCc2nc(-c3ccncc3)no2)cc1	none
CCc1noc(C)c1C(=O)Nc1nc2ccc(F)cc2s1	G9a inh 16µM
COC(=O)c1cc2oc(C)cc2n1Cc1ccc(C)cc1	ALOX12 inh inconclusive, G9a inh 14µM (no result: PLK1 PBD block)
COc1ccc(-c2nnc3n2N=C(c2cccc(OC)c2)CS3)cc1	none (no result: ALOX12 inh, G9a inh, BAZ2B inh, HP1b binding inh, PLK1 PBD block)
COc1cc(NC(=O)CN2CCN(CC(=O)Nc3ccccc3OC)CC2)cc(OC)c1	G9a inh 44.7µM
O=C(O)[C@H](Cc1ccccc1)NC(=O)N1CCC(Cc2ccccc2)CC1	ALOX12 inh inconclusive, G9a inh 14µM
Cc1ccc(NC(=O)CNCc2ccc(Cl)cc2Cl)cc1S(=O)(=O)N(C)C	ALOX12 inh inconclusive, G9a inh 10µM, BAZ2B inh 25µM, HP1b binding inh 35µM, JMJD2A Tudor inh 20µM
CC(C)CNc1nc(C(=O)Nc2nnc(C(C)C)s2)cs1	none (no result: G9a inh, BAZ2B inh, HP1b binding inh, JMJD2A Tudor inh, PLK1 PBD block)
CCOC(=O)C1CCCN(S(=O)(=O)c2ccc3ccccc3c2)C1 (configuration not stated)	none (no result: ALOX12 inh)
Cn1c(=N)c(S(=O)(=O)c2ccc(F)cc2)cc2c(=O)n3ccccc3nc21	ALOX12 inh inconclusive (no result: G9a inh)
Cc1ccc(C(c2nnnn2C2CCCCC2)N2CCc3ccccc32)cc1 (configuration not stated)	none
CC(=O)c1cccc(OCc2cc(C(=O)N3C[C@@H](C)O[C@@H](C)C3)no2)c1	G9a inh 45µM, PLK1 PBD block inconclusive
CN(CC(=O)Nc1nc2ccccc2s1)S(=O)(=O)c1ccc(Cl)cc1	ALOX12 inh inconclusive
N#Cc1nccc2ccc(OCc3ccc(Br)cc3)cc12	none (no result: G9a inh, BAZ2B inh, HP1b binding inh, JMJD2A Tudor inh)
Cc1ccc(NCc2cc3cccc(C)c3[nH]c2=O)c(C)c1	none (no result: G9a inh, BAZ2B inh, HP1b binding inh, JMJD2A Tudor inh, PLK1 PBD block)
COc1ccc(NC(=O)CNc2ccccc2N2CCCC2=O)cc1S(=O)(=O)N1CCOCC1	G9a inh inconclusive
